Test results published in PubChem BioAssay (NCI).
This is part of a sample that, as a whole, favours compounds with a hit. Of some 83,000 tested, about 20% had one in any assay.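 Compound tested at a single concentration for 48 hours in 96-well plates; a percent growth value below 10 was scored as active.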 Values without a mark were called inactive. The source made the active and inactive calls.

Legend:
Assay in all cases: NCI-60 one-dose screen, 48 h (100 = growth as untreated, 0 = no growth, -100 = all killed)
Settings in all cases: 10 µM unless noted
[1] = tested on: NCI-H23 lung
[2] = tested on: NCI-H226 lung
[3] = tested on: NCI-H322M lung
[4] = tested on: HOP-62 NSCLC
[5] = tested on: NCI-H460 lung
[6] = tested on: HOP-92 NSCLC
[7] = tested on: NCI-H522 lung
[8] = tested on: A549/ATCC NSCLC
[9] = tested on: 786-0 renal
[10] = tested on: COLO 205 colon
[11] = tested on: DU-145 prostate
[12] = tested on: K-562 leukemia
[13] = tested on: MALME-3M melanoma
[14] = tested on: MDA-MB-231 breast
[15] = tested on: RXF 393 renal
[16] = tested on: SF-268 CNS
[17] = tested on: SF-295 CNS
[18] = tested on: SF-539 CNS
[19] = tested on: UACC-257 melanoma
[20] = tested on: M14 melanoma

Row | SMILES | growth [1] | growth [2] [%] | growth [3] [%] | growth [4] [%] | growth [5] | growth [6] | growth [7] | growth [8] [%] | growth [9] [%] | growth [10] [%] | growth [11] | growth [12] | growth [13] | growth [14] [%] | growth [15] | growth [16] [%] | growth [17] | growth [18] | growth [19] [%] | growth [20]
1 | COc1ccc(N2C(=O)C(Oc3ccccc3)C2c2ccc(C)cc2)cc1 (stereo not given) | 91% | 114 | 103 | 104 | 103% | 66.8% | 94.2% | 90.5 | 98.5 | 107 | 113% | 95.1% | 93.4% | 101 | 126% | 102 | 89.6% | 98.6% | 95.3 | 93.1%
2 | COc1c(C2CC(=O)Nc3c2c(C)nn3-c2nc3ccccc3[nH]2)cc2c(c1OC)OCO2 (stereo not given) | 48.2% | 75.8 | 78.5 | 43.4 | 35.6% | 70.9% | 53.3% | 35.8 | 67.6 | 84.1 | 80.2% | 15.1% | 86.5% | 68.4 | 27.1% | 62.1 | 19.8% | 59.8% | 67.1 | 33.3%
3 | Cc1ccc(-c2nc(N3CCN(C(=O)c4ccc(OC(F)(F)F)cc4)CC3)c3ccccc3n2)cc1 | 94.9% | 83.6 | 93 | 99.3 | 92.8% | 103% | 82% | 71.6 | 81.7 | 91.1 | 90.8% | 70% | 104% | 84.3 | 88.5% | 71.9 | 93.9% | 98.2% | 99.3 | 94.9%
4 | O=c1cc(SCc2ccccc2)nc[nH]1 | 108% | 104 | 105 | 91.1 | 112% | 100% | 116% | 103 | 95 | 133 | 121% | 113% | 111% | 113 | 124% | 106 | 100% | 108% | 108 | 106%
5 | CCc1ccc(Oc2c(-c3ccc(OCCc4cccc(C(F)(F)F)c4)cc3O)n[nH]c2C(F)(F)F)cc1 | 4.8% (active) | 52.9 | 76.7 | 76.6 | 2.53% (active) | -5.8% (active) | -20.5% (active) | 55.9 | 91.2 | 100 | 25.6% | 7.94% (active) | 48.8% | 50.2 | 80.7% | 47.7 | 87.6% | 74% | 56.6 | 59.1%
6 | O=C(/C=C/c1sc(Cl)nc1Cl)c1ccc(F)cc1 | 94% | 96.4 | 100 | 95.6 | 102% | 96.9% | 86.6% | 98.4 | 95.8 | 75.6 | 92% | 10% | 79.3% | 81.5 | 93.3% | 92.8 | 95.7% | 66.8% | 95.9 | 78.4%
7 | Cc1cccc2c(=O)c3c(sc12)c(NCc1ccccc1)nc1ccccc13 | 84.5% | 76.3 | 89.9 | 87.5 | 54.8% | 111% | 81.6% | 92 | 100 | 87.2 | 102% | 101% | 110% | 89.4 | 107% | 107 | 98.9% | 102% | 104 | 103%
8 | COc1c(B(O)O)cc(C)cc1-c1nc2ccc3[nH]ncc3c2c2c1CCCC2 | 70.9% | 73.7 | 106 | 43 | 31.4% | 53.8% | 37.3% | 52.7 | 48.3 | 19.6 | 72.6% | 24.1% | 91.6% | 23.4 | -2.67% (active) | 50 | 53.1% | 12.5% | 102 | 97.4%
9 | COc1ccc(CN2c3ccccc3Sc3ccccc32)c(F)c1 | 50.5% | 56.1 | 44.7 | 26.6 | 11% | 33.2% | -12% (active) | 34.1 | 42.2 | 11.7 | 20.5% | 8.99% (active) | 57% | 60.4 | 0.721% (active) | 52.3 | 7.51% (active) | -3.66% (active) | 52.3 | 11.2%
10 | CSc1ncccc1C(=O)OCC(=O)Nc1oc(C)c2c(C)n[nH]c(=O)c12 | 99.3% | 86.3 | 104 | 105 | 108% | 73.4% | 84.2% | 103 | 91.6 | 122 | 103% | 87.8% | 106% | 109 | 92.1% | 105 | 95% | 99.7% | 103 | 110%
11 | COc1cc(C2CC(c3ccc(SC)cc3)=NN2C(C)=O)cc(OC)c1OC (stereo not given) | 70.5% | 85.3 | 91 | 80.1 | 48.6% | 83.7% | 35.2% | 58 | 84.6 | 64.6 | 91% | 31.1% | 59.6% | 85.3 | 77.7% | 77.2 | 44.1% | 78.1% | 79.4 | 44.3%
12 | CS(=O)(=O)N(c1cc(-c2ccc3ncnc(Nc4ccc(F)c(Cl)c4)c3c2)cnc1Cl)S(C)(=O)=O | 34.7% | 59.1 | 34.8 | 42 | 34.2% | -12.2% (active) | 52.5% | 57.3 | 35 | 45.1 | 47.3% | 50.5% | 9.57% (active) | 44.3 | -6.35% (active) | 32.3 | 34% | 39.9% | 38.8 | 43.6%
13 | Cc1cc(=O)oc2cc(OC(=O)CN3CCN(C)CC3)ccc12 | 97.4% | 100 | 105 | 99.3 | 102% | 88.5% | 92.4% | 102 | 105 | 110 | 109% | 93.7% | 112% | 101 | 101% | 97.5 | 101% | 98.4% | 109 | 97.9%
14 | C[C@]12CC[C@@H]3c4cc(OC(F)F)c(OS(N)(=O)=O)cc4CC[C@H]3[C@@H]1CC[C@@H]2O | 24.5% | 54.9 | 42.4 | 38.7 | 12.1% | 58.6% | 19.8% | 29.5 | 42.3 | 12.4 | 9.26% (active) | 12.3% | 26.4% | 43.3 | -5.44% (active) | 49.6 | 2.5% (active) | -3.28% (active) | 67.4 | 5.82% (active)
